Test results reported in PubChem BioAssay (NCATS).
Inconclusive results are not listed. Unmarked numbers belong to inactive results. Activity calls are given as the source filed them. The call rests on the fitted dose curve; in most records, active means well fitted cell-killing curve with a large enough effect; inconclusive means small, poorly fitted or top-dose-only effect; inactive means no such curve, though single readings can be large or run the other way.

Test: qHTS of pediatric cancer cell lines to identify multiple opportunities for drug repurposing: Primary screen for Saos-2 cells (AID 1347097); further: nearly all actives have a fitted effect of over 40% in size
Details: Saos-2 viability, CellTiter-Glo ATP luminescence, 48 h; series mostly up to 46 µM; activity change, negative = cytotoxic: at the top concentration
Source text: Drug repurposing or repositioning has been offered as a strategy for drug development in oncology programs. This approach has special potential for childhood cancers and other rare or orphan diseases, where the expected return on new drug development has been a disincentive to pharmaceuticals. […] In this project we exploit the poly-pharmacology of drugs to discover new indications via phenotypic screening of a panel of 19 well-characterized cell lines derived from solid tumors seen in children and adolescents. The goal is to identify approved drugs with previously unrecognized anticancer properties that has the potential to reveal new mechanisms and biological processes involved in carcinogenesis or drug resistance. We employed a titration-based paradigm (quantitative high-throughput screening or qHTS), where all compounds were tested at multiple concentrations for their effect on cell viability. Concentration-response curves (CRCs) were derived directly from the primary screen, and both potency and efficacy values were used to identify compounds with robust bioactivity profiles. We screened the NIH Chemical Genomics Center (NCGC) Pharmaceutical Collection (NPC) and Mechanism Interrogation Plate (MIPE) small molecule collections of approved and investigational compounds against these cell lines; and measured metabolically active cells after 48 hours of compound treatment as a proxy for cell viability. […] Assay Submitter: Nathalia J. Martinez, National Center for Advancing Translational Sciences, National Institutes of Health, Rockville, MD, USA; email: natalia.martinez@nih.gov Shen, M et al. Quantitative high-throughput phenotypic screening of pediatric cancer cell lines identifies multiple opportunities for drug repurposing. Oncotarget 2017 Dec 19;9(4):4758-4772. PMID 29435139.
The cells were obtained from University of North Carolina (UNC), Pediatric Preclinical Testing Program (PPT), and Coriell Institute (CI). qHTS cell viability assay: Cells were assayed in growth media at a density of 500-1,000 cells/well. Five microliters of cells were dispensed into 1,536-well, white, solid-bottom, TC-treated plates (Greiner Bio One) using a multidrop dispenser and incubated at 37 degrees C, 5% CO2, under a humidified atmosphere for 5 hours. Twenty-three nanoliters of compounds and controls (neutral control DMSO or positive control bortezomib at final concentration of 2.3 µM) were subsequently transferred by Kalypsys pintool. For primary screens, the MIPE collection was tested at 11-point dilutions (final concentrations range from 0.78 nM to 46 µM) and the NPC collection at 8-point dilutions (final concentrations range from 0.59 nM to 46 µM). Compounds tested in follow-up screens were assayed at 11-point dilutions. Cells were incubated for 48 hours, followed by addition of 3 µL of CellTiter-Glo (Promega). After a 15 min incubation at room temperature, samples were analyzed for luminescence intensity using a ViewLux High-throughput CCD imager equipped with clear filters.
On the % scale 0 is the no-effect control and ±100 the full control effect; potency means the concentration at half of the fitted maximal effect.

Row | SMILES | Potency | activity change, negative = cytotoxic
1 | O=[N+]([O-])c1ccc(O)c2ncccc12 | 10.6 µM (active) | 
2 | CC(C)(C)c1ccc(C(=O)CCCCl)cc1 |  | 1.9%
3 | C[C@H]1C[C@H](O)c2ccsc2S1(=O)=O |  | 5.5%
4 | CCC(=O)Oc1ccc2c(c1)CC[C@@H]1[C@@H]2CC[C@@]2(C)[C@H]1C[C@@H](OC(=O)CC)[C@@H]2OC(=O)CC |  | 19.9%
5 | CCCC(CCC)(C(=O)OCC)C(=O)OCC |  | 12.4%
6 | c1ccc2c(c1)CCc1ccccc1N2 |  | -11.8%
7 | COC(=O)/C=C\C(=O)OC |  | -6.05%
8 | COc1cc(/C=C/C(N)=O)cc(OC)c1OC |  | -23%
9 | CC(C)=CCC/C(C)=C/CC/C(C)=C/CCC(=O)OC/C=C(\C)CCC=C(C)C |  | 10.3%
10 | CCc1cc(S(=O)(=O)O)c2cc(C(C)C)cccc1-2 |  | -7.43%
11 | CN1C(=O)c2ccccc2C1=O |  | -27.8% [at 92.7 µM]
12 | CO/N=C(/C(=O)N[C@@H]1C(=O)N2C(C(=O)OCOC(=O)C(C)(C)C)=C(C)CS[C@H]12)c1csc(N)n1 |  | 18.6%
13 | CCCCCCCCCCCCCCCC[N+](C)(C)Cc1ccccc1 | 23.7 µM (active) | 
14 | CC(NN)c1ccccc1 (stereo not given) |  | -27.5% [at 16.1 µM]
15 | Cc1ccc(Cl)c(OCC(O)CNC(C)(C)C)c1 (stereo not given) |  | -6.15%
16 | Nc1c[n+](N2CCOCC2)no1 |  | 10.3%
17 | CCn1ccc(NS(=O)(=O)c2ccc(N)cc2)nc1=O |  | -4.91%
18 | CN1CCCN=C1/C=C/c1cccs1 |  | 5.95%
19 | COc1cc(OC)nc(O[C@H](C(=O)O)C(OC)(c2ccccc2)c2ccccc2)n1 |  | -24.5%
20 | Cc1cc(O)c(C)c(C)c1O |  | 4.2%

Row | SMILES | Potency | activity change, negative = cytotoxic
21 | CC1(C)O[C@@H]2C[C@H]3[C@@H]4C[C@H](F)C5=CC(=O)C=C[C@]5(C)[C@@]4(F)[C@@H](O)C[C@]3(C)[C@]2(C(=O)CO)O1 |  | -12.4%
22 | CO/N=C(/C(=O)N[C@@H]1C(=O)N2C(C(=O)O)=C(Cn3nnc(C)n3)CS[C@H]12)c1csc(N)n1 |  | -1.2%
23 | Oc1ccccc1 |  | 17.9%
24 | O=C(O)/C=C(\CC(=O)O)C(=O)O |  | 10.7%
25 | CCN(CC)CC(=O)Oc1ccc(NC(C)=O)cc1 |  | 19.8%
26 | O=C(c1ccccc1)c1ccccc1 |  | 24.3%
27 | CCCCCC[C@@H](CCC)C(=O)O |  | -12.5%
28 | Nc1nnnn1-c1ccccc1 |  | 1.9%
29 | CO/N=C(\C(=O)O)c1csc(NC(=O)CCl)n1 |  | 18.1%
30 | NS(=O)(=O)c1ccc(N2CCCCS2(=O)=O)cc1 |  | -2.41%
31 | CCOC(=O)N1CCC(n2c(=O)[nH]c3cc(Cl)ccc32)CC1 |  | -4.41%
32 | O=C(OCCN1CCOCC1)c1cccnc1Nc1cccc(C(F)(F)F)c1 |  | -3.57%
33 | CC(C)C[C@@H]1[C@H](c2ccccc2)OC(=O)N1CCCN1CCCCCC1 |  | -15.8%
34 | C[C@@H](C1=C(CCN(C)C)Cc2ccccc21)c1ccccn1 |  | -8.27%
35 | Cc1cccc(OCC(O)CNC(C)(C)C)c1C (stereo not given) |  | -8.36%
36 | CC(=O)OCC(=O)Nc1cc(C#N)cc(NC(=O)COC(C)=O)c1Cl |  | 1.91%
37 | CN(C)CCOC(c1ccccc1)c1ccc(Br)cc1 (stereo not given) |  | -10.5%
38 | Cc1sccc1Br |  | -26.1%
39 | CC(C)CCCC(C)NCCC(C)C (stereo not given) |  | -21.6%
40 | CC1(C)O[C@@H]2C[C@H]3[C@@H]4CCC5=CC(=O)C=C[C@]5(C)[C@@]4(F)[C@@H](O)C[C@]3(C)[C@]2(C(=O)CO)O1 |  | 11.6%
